Data: PubChem BioAssay AID1245 (Sanford-Burnham Center for Chemical Genomics, 2008)
Values without a mark were called inactive. Calls of active or inactive are those of the source. How the calls were made is not given here.

Assay: Bcl-B/Puma-BH3 peptide binding displacement, dose response, counter-screen for TR3-derived Bcl-B inhibitor project, biochemical, fluorescence polarization (AID 1245)
Conditions: Bcl-B/FITC-Puma-BH3 fluorescence polarization binding

Question: With `Cc1cc(C)nc(/N=C(/N)Nc2cccc(N)c2)n1` as the molecule, how does the EC50 read?
Answer: The EC50 was greater than 25 µM.

Question: With `Cc1ccc(C)n1-c1ccc(Br)cc1C(=O)O` as the molecule, how does the EC50 read?
Answer: The EC50 was 1 µM (active).
